Results on 13 compounds are retold here after PubChem BioAssay (NCI).

About 83,000 compounds went through this panel and 20% of them were active in at least one assay; those are over-represented in the sample as a whole.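 Interpretation: 100, growth as untreated; towards 0, rising growth inhibition; 0, no net growth; 0 to -100, cell death. Compounds scoring below 10 were considered active.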 Values without a mark were called inactive. Calls of active or inactive are those of the source.

Some test systems named below: HCT-15 colon; HT29 colon; SNB-75 CNS; SNB-19 CNS; U251 CNS; PC-3 prostate; SK-MEL-5 melanoma; UACC-62 melanoma; LOX IMVI melanoma; SK-MEL-28 melanoma.
Holding throughout (assay): NCI-60 one-dose screen, 48 h (100 = growth as untreated, 0 = no growth, -100 = all killed)
Conditions in all cases: 10 µM unless noted

As for `COc1cccc(-c2nn(-c3ccccc3)cc2-c2ccnc(NCCNC(=O)Nc3ccccc3)c2)c1`, the growth in the test on HCT-15 colon was 39.3%; with HT29 colon, 29.6%; in the test with SNB-75 CNS, 67.7%; with SNB-19 CNS, 66.5%; in the test with U251 CNS, 36.8%; in the test with PC-3 prostate it was 30.8%. Moreover, the growth is 46.1% with SK-MEL-5 melanoma, 51.5% with UACC-62 melanoma, 44.4% in the test on LOX IMVI melanoma and 77.7% in the test on SK-MEL-28 melanoma.

On to `COc1cccc(-c2nc3sccn3c2-c2ccnc(NCCNS(=O)(=O)c3cccc(F)c3)c2)c1`, for which the growth with HCT-15 colon was 25.1%; in the test on HT29 colon, 27.9%; with SNB-75 CNS, 27.4%; in the test on SNB-19 CNS, 59.2%; in the test on U251 CNS, 45.4%; with PC-3 prostate, 14.1%. Also, the growth in the test on SK-MEL-5 melanoma is 2.05% (active); with UACC-62 melanoma, -17.9% (active); in the test on LOX IMVI melanoma, 32.7%; in the test with SK-MEL-28 melanoma, 56.1%.

Regarding `COc1ccc2[nH]c(O)c(/C=c3/cc4c(c(-c5ccc(F)c(OC)c5)n3)=Nc3ccccc3-4)c2c1`, the growth in the test with HCT-15 colon was -24% (active); in the test on HT29 colon, -78.5% (active); in the test on SNB-75 CNS, 92.1%; in the test with SNB-19 CNS, 47.6%; in the test on U251 CNS, -70.1% (active); with PC-3 prostate, 68.7%. The growth with SK-MEL-5 melanoma is 57.2%; with UACC-62 melanoma, 79.8%; in the test on LOX IMVI melanoma it was -17.2% (active); in the test with SK-MEL-28 melanoma, -51.2% (active).

As to `CNC(=O)c1cc(Oc2ccc3nc(Nc4ccc(Cl)c(C(F)(F)F)c4)ccc3c2)ccn1`, the growth with HCT-15 colon is 41.2%; with HT29 colon, 39.6%; with SNB-75 CNS, 82.7%; in the test with SNB-19 CNS, 77%; in the test on U251 CNS, 56.8%; with PC-3 prostate it was 21.7%. For the same compound, the growth with SK-MEL-5 melanoma was 60.5%; in the test with UACC-62 melanoma, 47.3%; in the test on LOX IMVI melanoma, 60.8%; in the test with SK-MEL-28 melanoma, 68.6%.

For the compound `COc1ccc(Nc2nnc(SCc3ccccc3F)s2)cc1`, the growth in the test with HCT-15 colon was 103%; in the test with HT29 colon, 116%; in the test with SNB-75 CNS it was 102%; in the test on SNB-19 CNS, 103%; in the test with U251 CNS, 104%; in the test with PC-3 prostate, 85.6%. Also, the growth in the test with SK-MEL-5 melanoma was 104%; in the test on UACC-62 melanoma it was 74.8%; in the test on LOX IMVI melanoma, 104%; in the test with SK-MEL-28 melanoma, 109%.

Regarding `N/C(=N\c1nc2ccccc2s1)NC(=O)Nc1cccc(Cl)c1`, the growth in the test with HCT-15 colon is 17.9%; in the test with HT29 colon, 10.2%; in the test on SNB-75 CNS, 13.7%; in the test with SNB-19 CNS, 42.2%; with U251 CNS, 26.1%; with PC-3 prostate, 42.4%. Further, the growth in the test on SK-MEL-5 melanoma is 32.3%; in the test with UACC-62 melanoma it was 25.8%; in the test with LOX IMVI melanoma it was 38.9%; in the test on SK-MEL-28 melanoma, 60.1%.

`O=c1[nH]c2ccccc2n1C1CCN(CCOc2ccccc2)CC1`: the growth in the test with HCT-15 colon was 85.1%; with HT29 colon it was 99.4%; in the test with SNB-75 CNS it was 80.5%; with SNB-19 CNS, 93.3%; in the test with U251 CNS, 88.9%; in the test with PC-3 prostate, 58.9%. For the same compound, the growth was 95.6% in the test with SK-MEL-5 melanoma, 86% with UACC-62 melanoma, 95.2% in the test with LOX IMVI melanoma and 102% in the test on SK-MEL-28 melanoma.

Regarding `O=C(Nc1ccccc1Cl)Oc1ccc(-c2ccccc2)cc1`, the growth with HCT-15 colon is 104%; with HT29 colon, 103%; in the test on SNB-75 CNS, 84.2%; with SNB-19 CNS, 98.4%; with U251 CNS, 112%; with PC-3 prostate it was 99.8%. The growth was 99.9% with SK-MEL-5 melanoma, 89% in the test with UACC-62 melanoma, 106% with LOX IMVI melanoma and 151% in the test with SK-MEL-28 melanoma.

On to `COc1ccc2[nH]c(O)c(C(=Nc3ccc(N(C)C(=O)CN4CCN(C)CC4)cc3)c3ccccc3)c2c1`, for which the growth in the test on HCT-15 colon is 24.7%; with HT29 colon, 18%; with SNB-75 CNS it was -5.94% (active); in the test with SNB-19 CNS, 57.5%; in the test with U251 CNS, 45.1%; in the test on PC-3 prostate it was 56.6%. For the same compound, the growth with SK-MEL-5 melanoma was 67.3%; in the test with UACC-62 melanoma, 75.3%; in the test with LOX IMVI melanoma, 9.09% (active); with SK-MEL-28 melanoma, 42.4%.

For the compound `NS(=O)(=O)c1cnccc1Sc1ccncc1S(N)(=O)=O`, the growth with HCT-15 colon was 102%; in the test on HT29 colon, 113%; in the test on SNB-75 CNS, 96.6%; with SNB-19 CNS, 105%; in the test on U251 CNS it was 107%; in the test with PC-3 prostate, 94.9%. Further, the growth in the test with SK-MEL-5 melanoma is 105%; with UACC-62 melanoma it was 99.4%; in the test on LOX IMVI melanoma it was 101%; in the test on SK-MEL-28 melanoma it was 117%.

As for `O=C(Cc1ccc(F)c(F)c1)Nc1cc(C2(C(F)(F)F)CC2)nn1Cc1ccccc1`, the growth was 6.24% (active) in the test with HCT-15 colon; 17.6% with HT29 colon; -14.9% (active) in the test on SNB-75 CNS; 13.3% in the test with SNB-19 CNS; 4.6% (active) in the test with U251 CNS; -6.07% (active) in the test on PC-3 prostate. Besides, the growth is -80.8% (active) with SK-MEL-5 melanoma, -10.3% (active) in the test with UACC-62 melanoma, 5.44% (active) in the test with LOX IMVI melanoma and 18.6% with SK-MEL-28 melanoma.

For `COc1ccc(C2C(c3nn[nH]n3)=C(N)Oc3c2ccc2ccccc32)cc1` (stereo not given), the growth in the test with HCT-15 colon is 35%; in the test with HT29 colon, 127%; with SNB-75 CNS, 39.9%; with SNB-19 CNS, 67.3%; in the test on U251 CNS it was 73.3%; in the test on PC-3 prostate, 65.5%. For the same compound, the growth in the test with SK-MEL-5 melanoma was 57.5%; in the test on UACC-62 melanoma it was 45.9%; in the test with LOX IMVI melanoma it was 63.5%; with SK-MEL-28 melanoma, 57.4%.

For the compound `O=C(Nc1cccc(Cl)c1)c1cc(N=Nc2ccc([N+](=O)[O-])cc2Cl)ccc1O`, the growth with HCT-15 colon was 72.5%; with HT29 colon, 76.7%; with SNB-75 CNS, 66.4%; with SNB-19 CNS, 73.2%; with U251 CNS, 63.9%; in the test with PC-3 prostate it was 34.8%. Also, the growth with SK-MEL-5 melanoma was 43.3%; in the test with UACC-62 melanoma it was 79.2%; in the test on LOX IMVI melanoma, 98.3%; in the test on SK-MEL-28 melanoma it was 85.5%.
